# Results filed as inconclusive are left out. Active and inactive are the calls of the source. The call rests on the fitted dose curve.
# Molecular target: D(2) dopamine receptor (Homo sapiens) (UniProt P14416)
# Test: Dopamine D2 receptor (DRD2) small molecule agonists, cell-based qHTS assay (AID 1963594); further: nearly all actives have a fitted effect of over 35% in size
# Conditions: HEK293-DRD2 cAMP HTRF, agonist mode, 30 min; series mostly up to 92.4 µM; activation: at the top concentration
# Source text: National Center for Advancing Translational Sciences [NCATS]
# Division of Preclinical Innovation [DPI]
# U.S. Environmental Protection Agency [EPA]
# National Institutes of Environmental Health Sciences [NIEHS]
# National Toxicology Program [NTP]
# U.S. Food and Drug Administration [FDA]
# DRD2 is the D2 subtype of the dopamine receptor, which is coupled to Gi subtype of G protein-coupled receptor. This G protein-coupled receptor inhibits adenylyl cyclase activity. The DRD2-HEK293 cell line stably expressing D2 dopamine receptor can be used for screening agonists and antagonists of interactions between D2 and its ligands. The Hek293-DRD2 cAMP assay is based on HTRF technology. It measures changes of cAMP accumulation in response to Gi coupled GPCR activation or inhibition.
# Tox21 Assay Protocol Summary:
# DRD2-Hek293 cells were dispensed at 600 cells/3uL/well in 1536-well white plates using a Multidrop Dispenser. After the assay plates were incubated at a 37 C/5% CO2 incubator for 24 h, 1 uL of Ro20-1724 at final concentration of 0.1 mM was transferred to the assay plate by a Flying Reagent Dispenser. Following Ro20-1724 addition, 23 nL of compound dissolved in DMSO, positive controls or DMSO only was added to the assay plates via Wako pintool station. The assay plates were incubated at room temperature for 10 min. Next, 1 uL of NKH477 at 200nM was added into the plates. After the assay plates were incubated at room temperature for an additional 30 min, 2.5 ul/well of cAMP-d2 and 2.5 ul/well of anti-cAMP-cryptate were added respectively into the assay plates using a Flying Reagent Dispenser. The plates were incubated at room temperature for 1 h. The fluorescence intensity in the plates was measured at 340 nm excitation and 665 & 620 nm emission by an Envision plate reader.
# On the % scale 0 is the no-effect control and ±100 the full control effect.
# Chain of D(2) dopamine receptor (Homo sapiens) (P14416 whole entry, looked up): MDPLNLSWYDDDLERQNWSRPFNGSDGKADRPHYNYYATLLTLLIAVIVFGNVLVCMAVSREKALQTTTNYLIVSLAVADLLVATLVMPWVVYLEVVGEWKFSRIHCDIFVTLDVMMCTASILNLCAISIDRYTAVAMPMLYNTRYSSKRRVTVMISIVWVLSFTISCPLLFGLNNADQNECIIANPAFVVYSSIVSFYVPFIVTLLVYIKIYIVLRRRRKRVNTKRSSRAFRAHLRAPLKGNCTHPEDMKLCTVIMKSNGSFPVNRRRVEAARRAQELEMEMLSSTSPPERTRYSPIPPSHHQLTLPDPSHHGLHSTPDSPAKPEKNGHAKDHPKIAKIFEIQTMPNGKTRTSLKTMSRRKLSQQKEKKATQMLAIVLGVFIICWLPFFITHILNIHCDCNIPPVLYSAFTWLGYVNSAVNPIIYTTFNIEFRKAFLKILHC
row,SMILES,activation
1,CCCCc1ccc(N)cc1,5.34% (inactive)
2,CC(=O)Oc1cc2c(s1)CCN(C(C(=O)C1CC1)c1ccccc1F)C2 (stereo not given),-8.03% [at 42.5 µM] (inactive)
3,CC[N+]1(CC)CCC(=C(c2ccccc2)c2ccccc2)C1C (stereo not given),-1.65% [at 42.5 µM] (inactive)
4,CC1=C(/C=C/C(C)=C\C=C\C(C)=C\C(=O)O)C(C)(C)CCC1,-0.141% (inactive)
5,O=C(CCBr)N1CCN(C(=O)CCBr)CC1,2.56% [at 42.5 µM] (inactive)
6,CC(C)=CCC/C(C)=C/CC/C(C)=C/CCC(=O)OC/C=C(\C)CCC=C(C)C,4.34% [at 42.5 µM] (inactive)
7,CC(C)CCOC(=O)CC(C)C,6.03% (inactive)
8,Nc1ncnc2c1ncn2[C@H]1CC[C@@H](CO)O1,-0.801% (inactive)
9,C=CC/C=C/C/C=C/C/C=C/C,-4.18% (inactive)
10,C=CCSCC1Nc2cc(Cl)c(S(N)(=O)=O)cc2S(=O)(=O)N1 (stereo not given),-12.7% [at 42.5 µM] (inactive)
11,CC(C)CC(C)CC(C)CC(C)COC(=O)c1ccccc1C(=O)OCC(C)CC(C)CC(C)CC(C)C (stereo not given),2.4% (inactive)
12,CCOC(=O)[C@H](CCc1ccccc1)N[C@@H](C)C(=O)N1CCC[C@H]1C(=O)O,-11.4% [at 42.5 µM] (inactive)
13,O=C(CCN1CCN2CCCC2C1)N1c2ccccc2Sc2ccc(Cl)cc21 (stereo not given),-31% [at 19 µM] (inactive)
14,CCCCC/C=C/CC(=O)OC,2.42% (inactive)
15,CSc1cnc(C)cn1,13.7% [at 240 µM] (inactive)
16,Cc1cc(N)c(S(=O)(=O)O)cc1Cl,3.45% (inactive)
17,CCOC(=O)/C=C/C(=O)OCC,0.0983% (inactive)
18,OCCN1CN(CCO)CN(CCO)C1,-2.34% (inactive)
19,CCOC(=O)OCC/C(SC(=O)OCC)=C(\C)N(C=O)Cc1cnc(C)nc1N,-6.73% [at 42.5 µM] (inactive)
20,CC(C)(C)c1n[nH]c(=S)n(N)c1=O,10.9% (inactive)

row,SMILES,activation
1,CN(C)[C@@H]1C(=O)C(C(=O)NCN2CCCC2)=C(O)[C@@]2(O)C(=O)C3=C(O)c4c(O)cccc4[C@@](C)(O)C3C[C@@H]12 (stereo not given in full),-2.56% [at 42.5 µM] (inactive)
2,Cc1cc(=O)oc2cc(O)cc(O)c12,10.2% (inactive)
3,CCCCC(CC)COC(=O)CCCCCCCCC(=O)OCC(CC)CCCC (stereo not given),0.0211% (inactive)
4,COc1cc(N)c(Cl)cc1C(=O)NC1CCN(CCCOc2ccc(F)cc2)CC1OC (stereo not given),-2.9% [at 42.5 µM] (inactive)
5,Cn1cnc2ncnc(N)c21,-1.33% [at 42.5 µM] (inactive)
6,Cc1c(N)cccc1Cl,0.643% (inactive)
7,NC(=O)NC(=O)Cc1ccccc1,-5.24% [at 42.5 µM] (inactive)
8,CC(=O)OCC(=O)[C@@]1(OC(C)=O)[C@@H](C)C[C@H]2[C@@H]3C[C@H](F)C4=CC(=O)C=C[C@]4(C)[C@@]3(F)[C@@H](O)C[C@@]21C,10.7% [at 42.5 µM] (inactive)
9,COc1ccc(-n2nc(C(F)F)cc2-c2ccc(S(C)=O)cc2)cc1 (stereo not given),-0.402% (inactive)
10,Clc1ccc2n[nH]nc2c1,-5.28% (inactive)
11,O=C1CCCCCCCCCCOCCCCO1,-0.484% (inactive)
12,CCO,4.05% (inactive)
13,O=C(Nc1ccccc1)Nc1ccccc1,0.528% (inactive)
14,CC(C)(c1ccc(Oc2ccc3c(c2)C(=O)OC3=O)cc1)c1ccc(Oc2ccc3c(c2)C(=O)OC3=O)cc1,1.16% (inactive)
15,C=CC1CO1 (stereo not given),3.95% (inactive)
16,CCCCCCCCCCCCCCCC(=O)OC[C@H](O)[C@H]1OC(=O)C(O)=C1O,-0.112% (inactive)
17,CC(=O)Oc1ccc(C(C)=O)cc1,6.34% (inactive)
18,O=C(c1ccc(O)cc1)c1ccc(Cl)cc1,3.6% (inactive)
19,CCCCCCCCCCCCCC=O,1.32% [at 8.39 µM] (inactive)
20,O=c1c(-c2ccccc2)c1-c1ccccc1,-2.39% [at 42.5 µM] (inactive)

# — PubChem BioAssay (Tox21)
